The text below walks through data of PubChem BioAssay AID624161 (National Center for Advancing Translational Sciences (NCATS), 2012).

The other results are listed elsewhere or left out. Records with an inconclusive call do not appear. The source made the active and inactive calls. Calls come from the whole dose curve; as a rule, active = well fitted inhibition curve with a large enough effect; inconclusive = small, poorly fitted or top-dose-only effect; inactive = no such curve, though single readings can be large or run the other way.
Potency is the fitted concentration of half-maximal effect.

Sequence of Histone-lysine N-methyltransferase 2A (Homo sapiens) (Q03164 whole entry, looked up, the tested form may be a part): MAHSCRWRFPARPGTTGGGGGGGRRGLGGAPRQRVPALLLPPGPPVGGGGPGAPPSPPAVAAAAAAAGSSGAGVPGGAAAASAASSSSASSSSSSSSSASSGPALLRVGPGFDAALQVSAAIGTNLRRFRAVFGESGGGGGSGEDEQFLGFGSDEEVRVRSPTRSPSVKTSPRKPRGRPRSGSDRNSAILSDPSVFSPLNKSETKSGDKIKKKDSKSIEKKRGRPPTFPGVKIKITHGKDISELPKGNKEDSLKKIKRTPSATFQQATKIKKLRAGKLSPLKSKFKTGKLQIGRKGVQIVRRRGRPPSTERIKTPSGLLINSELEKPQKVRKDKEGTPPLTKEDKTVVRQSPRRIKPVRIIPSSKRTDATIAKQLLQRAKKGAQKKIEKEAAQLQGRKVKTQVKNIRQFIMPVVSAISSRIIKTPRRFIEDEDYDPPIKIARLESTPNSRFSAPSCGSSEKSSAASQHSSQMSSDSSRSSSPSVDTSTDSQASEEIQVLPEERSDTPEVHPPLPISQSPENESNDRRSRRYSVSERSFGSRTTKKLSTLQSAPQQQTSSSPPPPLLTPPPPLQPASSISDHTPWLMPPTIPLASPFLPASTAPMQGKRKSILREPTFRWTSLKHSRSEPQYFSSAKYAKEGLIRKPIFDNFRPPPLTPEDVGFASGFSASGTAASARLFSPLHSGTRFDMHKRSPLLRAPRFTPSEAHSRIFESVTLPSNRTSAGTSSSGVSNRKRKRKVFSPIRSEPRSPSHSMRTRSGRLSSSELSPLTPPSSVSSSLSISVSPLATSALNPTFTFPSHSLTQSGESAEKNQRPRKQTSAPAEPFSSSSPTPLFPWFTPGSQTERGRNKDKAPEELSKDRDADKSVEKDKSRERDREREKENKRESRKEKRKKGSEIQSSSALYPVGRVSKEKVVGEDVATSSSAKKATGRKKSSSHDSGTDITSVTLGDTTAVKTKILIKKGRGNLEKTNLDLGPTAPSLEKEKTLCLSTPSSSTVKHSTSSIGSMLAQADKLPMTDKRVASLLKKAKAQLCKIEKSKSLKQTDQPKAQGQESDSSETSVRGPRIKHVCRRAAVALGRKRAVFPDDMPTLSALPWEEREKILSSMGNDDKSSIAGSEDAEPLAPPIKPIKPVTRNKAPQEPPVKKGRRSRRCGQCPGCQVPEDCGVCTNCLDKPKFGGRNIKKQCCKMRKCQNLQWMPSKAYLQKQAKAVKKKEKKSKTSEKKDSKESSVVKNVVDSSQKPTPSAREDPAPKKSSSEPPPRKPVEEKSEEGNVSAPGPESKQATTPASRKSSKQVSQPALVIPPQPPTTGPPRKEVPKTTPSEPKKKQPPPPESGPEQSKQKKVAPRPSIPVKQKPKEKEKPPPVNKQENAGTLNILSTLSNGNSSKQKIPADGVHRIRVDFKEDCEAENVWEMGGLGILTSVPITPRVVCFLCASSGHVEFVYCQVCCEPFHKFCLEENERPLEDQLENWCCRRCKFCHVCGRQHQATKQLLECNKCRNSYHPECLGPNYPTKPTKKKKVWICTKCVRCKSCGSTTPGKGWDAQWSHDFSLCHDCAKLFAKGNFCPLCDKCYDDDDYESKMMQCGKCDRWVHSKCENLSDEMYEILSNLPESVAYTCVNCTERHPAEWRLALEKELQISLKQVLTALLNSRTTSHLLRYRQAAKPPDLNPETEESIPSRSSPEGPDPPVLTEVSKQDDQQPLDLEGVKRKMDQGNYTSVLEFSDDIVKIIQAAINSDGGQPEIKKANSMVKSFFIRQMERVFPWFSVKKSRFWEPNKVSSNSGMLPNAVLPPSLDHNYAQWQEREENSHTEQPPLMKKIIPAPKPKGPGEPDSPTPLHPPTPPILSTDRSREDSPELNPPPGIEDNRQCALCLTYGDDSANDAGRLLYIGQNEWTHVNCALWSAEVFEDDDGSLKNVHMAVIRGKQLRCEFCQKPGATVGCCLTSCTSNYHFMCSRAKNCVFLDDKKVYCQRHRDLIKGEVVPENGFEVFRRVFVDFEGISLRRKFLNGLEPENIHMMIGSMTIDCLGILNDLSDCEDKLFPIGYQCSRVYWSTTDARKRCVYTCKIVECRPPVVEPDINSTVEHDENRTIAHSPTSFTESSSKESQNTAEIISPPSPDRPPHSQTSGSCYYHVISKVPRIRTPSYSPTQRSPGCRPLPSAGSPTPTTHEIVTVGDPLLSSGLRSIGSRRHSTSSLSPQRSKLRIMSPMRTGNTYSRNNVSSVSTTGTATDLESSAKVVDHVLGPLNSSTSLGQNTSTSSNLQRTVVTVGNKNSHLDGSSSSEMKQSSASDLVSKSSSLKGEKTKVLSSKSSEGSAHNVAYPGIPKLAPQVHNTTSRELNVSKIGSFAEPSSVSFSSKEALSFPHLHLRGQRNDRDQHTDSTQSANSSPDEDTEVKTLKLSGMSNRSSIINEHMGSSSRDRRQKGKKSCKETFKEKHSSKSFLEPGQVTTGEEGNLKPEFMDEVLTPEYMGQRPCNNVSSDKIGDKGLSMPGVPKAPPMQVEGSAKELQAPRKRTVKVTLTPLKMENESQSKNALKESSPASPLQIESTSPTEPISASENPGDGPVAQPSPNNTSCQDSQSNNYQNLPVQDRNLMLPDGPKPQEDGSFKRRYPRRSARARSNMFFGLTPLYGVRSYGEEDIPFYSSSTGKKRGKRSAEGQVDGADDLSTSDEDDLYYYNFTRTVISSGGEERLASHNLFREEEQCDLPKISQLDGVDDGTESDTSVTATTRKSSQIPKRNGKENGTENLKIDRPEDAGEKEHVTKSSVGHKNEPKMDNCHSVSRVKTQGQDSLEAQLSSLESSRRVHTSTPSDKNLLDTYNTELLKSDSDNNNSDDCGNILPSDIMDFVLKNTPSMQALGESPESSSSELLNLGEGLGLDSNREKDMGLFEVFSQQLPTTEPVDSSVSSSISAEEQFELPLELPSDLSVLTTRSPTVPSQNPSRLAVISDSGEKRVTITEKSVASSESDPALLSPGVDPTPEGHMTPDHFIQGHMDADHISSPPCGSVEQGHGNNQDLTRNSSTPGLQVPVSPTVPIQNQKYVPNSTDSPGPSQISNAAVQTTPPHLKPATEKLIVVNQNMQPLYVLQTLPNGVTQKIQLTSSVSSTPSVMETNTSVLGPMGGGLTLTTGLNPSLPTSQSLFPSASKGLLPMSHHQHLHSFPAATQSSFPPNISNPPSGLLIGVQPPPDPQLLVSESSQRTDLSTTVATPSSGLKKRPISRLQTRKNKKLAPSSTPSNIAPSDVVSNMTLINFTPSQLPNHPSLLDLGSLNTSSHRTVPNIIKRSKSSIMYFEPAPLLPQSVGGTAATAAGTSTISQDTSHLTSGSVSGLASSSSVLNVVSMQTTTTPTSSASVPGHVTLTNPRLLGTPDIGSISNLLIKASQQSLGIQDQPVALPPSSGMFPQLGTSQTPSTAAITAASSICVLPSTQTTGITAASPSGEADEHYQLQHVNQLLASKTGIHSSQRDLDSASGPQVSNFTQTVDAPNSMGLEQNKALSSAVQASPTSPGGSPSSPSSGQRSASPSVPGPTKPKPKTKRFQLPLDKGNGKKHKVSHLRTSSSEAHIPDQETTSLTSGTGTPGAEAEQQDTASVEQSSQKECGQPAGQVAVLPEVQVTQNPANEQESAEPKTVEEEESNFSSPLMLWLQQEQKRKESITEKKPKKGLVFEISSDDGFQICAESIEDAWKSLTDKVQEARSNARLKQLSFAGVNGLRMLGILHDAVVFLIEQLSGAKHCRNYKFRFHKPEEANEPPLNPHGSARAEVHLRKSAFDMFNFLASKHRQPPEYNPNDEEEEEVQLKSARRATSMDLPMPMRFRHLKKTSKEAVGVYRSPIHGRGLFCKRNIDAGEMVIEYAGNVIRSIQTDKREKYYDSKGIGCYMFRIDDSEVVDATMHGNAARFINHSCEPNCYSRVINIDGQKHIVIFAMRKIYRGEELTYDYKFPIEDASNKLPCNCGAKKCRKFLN

The target in this assay is Histone-lysine N-methyltransferase 2A (Homo sapiens) (UniProt Q03164). The assay can be described thus: qHTS Fluorescence Polarization (FP) Assay for Inhibitors of MLL CXXC domain - DNA interaction: Texas Red FP. Note: nearly all actives have a fitted effect of over 75% in size. The note with it: MLL CXXC-DNA binding; series mostly up to 345 µM. The text has this:
The MLL (Mixed Lineage Luekemia) gene is involved in chromosomal translocation that results in either acute lymphoid leukemia (ALL) or acute myeloid leukemia (AML). Chromasomal translocation of MLL gene is responsible for the fusion of N-terminal MLL to more than 60 different partner genes in frame. Many of the MLL partner genes contain transcription activation domains or function as transcriptional activators. Despite the heterogeneity of fusion partners, the N-terminus of MLL fusion proteins always consists of the N-terminal menin binding motif and the CXXC domain. The MLL-CXXC domain specifically recognizes unmethylated CpG sequences of the HOX-A gene. Disruption of the MLL-CXXC and HOX-A gene interaction leads to down regulation of HOX-A gene expression and may potentially reverse leukemogenesis. We have miniaturized and optimized an in-vitro assay to screen for inhibitors of the MLL-CXXC domain and HOX-A DNA interaction, which could have utility in MLL fusion leukemias.
This is a hit validation assay that tests this hits identified in the primary screen in this secondary screen, using a Texas Red FP as a read-out.
NIH Molecular Libraries Probe Production Network [MLPCN]
NIH Chemical Genomics Center [NCGC]
PI Name: John Bushweller, University of Virgina
The affinity purified MLL-CXXC domain, unlabeled HOX-A9 DNA strand, Texas Red (FLSN) labeled HOX-A9 DNA strand were kindly supplied by the laboratory of Dr. John Bushweller, University of Virginia. All reagents were stored in single use aliquots at -80C.
Assay buffer: 50 mM TRIS-HCl pH 7.5, 50 mM NaCl, 1 mM DTT. Add 0.05% BSA prior to reaction setup.
1.Dispense 1 ul of a 7 uM MLL-CXXC solution prepared in assay buffer into column 1-48.
2.Transfer 23 nl of compounds and unlabeled HOX-A9 per well.
3.Incubate for 5 minutes at ambient.
4.Dispense 1ul of a 50 nM TR-HOX-A9 solution prepared in assay buffer into columns 1-48
5.Centrifuge for 30 seconds at 1000 RPM.
6.Incubate for 30 minutes at ambient.
7.Read using the Envision reader fluorescent polarization protocol.
Consider `CCOC(=O)/C(N=Nc1cc(C(=O)O)cc(C(=O)O)c1)=C(\O)CCl`, for which the Potency was 142 µM (active).

Turning to `O=C1NN(c2ccccc2)C(=O)/C1=C/c1ccc(-c2cccc(C(=O)O)c2)o1`, the Potency is 126 µM (active).

As for `COc1cc(/C=C2/C(=O)NN(c3ccc(F)cc3)C2=O)cc([N+](=O)[O-])c1O`, the Potency is 126 µM (active).

As for `COc1ccc(-c2onc3ccc(C(C)=O)cc23)cc1`, the Potency result was “inactive”.

Turning to `COc1ccc(S(=O)(=O)/N=C2\C=C(NS(=O)(=O)c3ccccc3)C(=O)c3ccccc32)cc1`, the Potency entry is “inactive”.
